Measurements from PubChem BioAssay.
Activity calls are given as the source filed them.

What was measured:
Albumin (Bos taurus) = Albumin (Bos taurus) (UniProt P02769); experiment: compounds binding labelled BSA control protein – biochemical, small-molecule microarray, Alexa647 label, 635/667 nm fluorescence, artefact control for SMM control protein annotation, profiling panel (AID 1118); conditions: BSA-A647 binding, fluorescence 635 nm, higher = more signal;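 further: score merges 667 nm emission intensity and signal-to-noise per printed compound spot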
[1] = probe aXIP binding to arrayed compounds – biochemical, NeuroSMM set, 635/667 nm fluorescence, primary screen (AID 1119); conditions: small-molecule microarray, higher = more signal, called active from +8 up or from −8 down;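 further: probe is the protein aXip251-270 applied at 1 µg/mL to compound-printed slides; binding of probe to printed compounds measured as 667 nm fluorescence plus signal to noise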
[2] = probe aNOTCH3 binding on compound microarray – biochemical, small-molecule microarray, 635/667 nm fluorescence, primary screen (AID 1120); conditions: higher = more signal;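 further: probe is a biotin-tagged antibody raised against NOTCH3 rather than NOTCH3 protein; score merges spot fluorescence near 667 nm with spot signal to noise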
[3] = probe aNOTCH2 binding on compound microarray – biochemical, small-molecule microarray, 635/667 nm fluorescence, primary screen (AID 1121); conditions: higher = more signal;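 further: score merges feature fluorescence read at 667 nm with its signal to noise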
[4] = biological target: Carbonic anhydrase 2 (Homo sapiens) (UniProt P00918); experiment: compounds binding carbonic anhydrase 2 – biochemical, small-molecule microarray, Alexa647-labelled CAII, profiling panel (AID 1122); conditions: CAII-A647 binding fluorescence, higher = more signal
[5] = COS7 lysate on small-molecule microarray, probe aHis, 635 nm (AID 1123); conditions: COS7 cell lysate, fluorescence, higher = more signal;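 further: z-score combines 667nm fluorescence intensity with signal-to-noise per printed compound spot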
[6] = probe aLAP1 signal on lysate-treated microarray – cell lysate, small-molecule microarray, COS7 lysate, primary screen (AID 1124); conditions: probe aLAP1, fluorescence, higher = more signal;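 further: lysate comes from COS7 cells expressing LAP1 and is applied at 0.3 µg/mL; score merges spot fluorescence near 667 nm with signal-to-noise over triplicate slides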
Sam68 (KHDRBS1) = experiment: compounds binding KHDRBS1 protein – biochemical, small-molecule microarray, 635 nm fluorescence, primary screen (AID 1125); conditions: higher = more signal;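 further: score merges 667 nm channel intensity with signal to noise over triplicate slides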
[7] = test system: Chordin-like protein 2 (CHRDL2); experiment: compounds binding chordin-like 2 – biochemical, small-molecule microarray, 635 nm fluorescence, primary screen (AID 1126); conditions: fluorescence 635 nm, higher = more signal;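 further: printed compound slides probed with Chrdl2 protein at 4 µg/mL for 1 h at 4 C; score merges 667 nm emission intensity with signal to noise over three replicate slides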
[8] = biological target: Concanavalin-A (Canavalia ensiformis) (UniProt P02866); experiment: compounds binding concanavalin A lectin – biochemical, small-molecule microarray, Alexa647 label, 635 nm, artefact control for SMM control protein annotation, primary screen (AID 1127); conditions: ConA-A647 binding fluorescence, higher = more signal;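 further: z combines 667 nm emission intensity with signal-to-noise across three replicate slides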
[9] = compounds binding Alexa647 anti-His antibody – biochemical, small-molecule microarray, 635 nm fluorescence, artefact control for SMM control protein annotation, primary screen (AID 1128); conditions: higher = more signal;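 further: score merges feature fluorescence with signal-to-noise for each printed compound spot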
[10] = test system: Human papillomavirus type 1a E7 protein (residues 1-88); experiment: HPV1a E7 small-molecule binders, primary screen, biochemical, small-molecule microarray, residues 1-88, 635 nm (AID 1129); conditions: small-molecule microarray binding, fluorescence 635 nm; higher = more signal
[11] = biological target: Focal adhesion kinase 1 (Homo sapiens) (UniProt Q05397); experiment: PTK2 protein binding on printed compound slides – biochemical, small-molecule microarray, 635/667 nm fluorescence, BSA, DTT, primary screen (AID 1130); conditions: 635 nm fluorescence, higher = more signal;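 further: composite of spot emission at 667 nm and signal to noise over triplicate slides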
[12] = test system: Fibrinogen (Alexa647-labelled); experiment: Alexa647-fibrinogen binding to printed small molecules – biochemical, small-molecule microarray, 635/667 nm fluorescence, artefact control for SMM control-protein annotation, profiling panel (AID 1131); conditions: fibrinogen-A647 binding fluorescence, higher = more signal;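 further: z-score merges 667 nm fluorescence with per-spot signal-to-noise over triplicate slides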
[13] = biological target: Follistatin (Homo sapiens) (UniProt P19883); experiment: FST protein binding to printed compounds – biochemical, small-molecule microarray, 635/667 nm fluorescence, primary screen (AID 1132); conditions: 635 nm fluorescence, higher = more signal
[14] = biological target: Fibroblast growth factor 2 (Homo sapiens) (UniProt P09038); experiment: basic fibroblast growth factor binding to printed compounds – biochemical, small-molecule microarray, 635/667 nm fluorescence, primary screen (AID 1133); conditions: FGF2, fluorescence 635/667, higher = more signal
[15] = JC-1 mitochondrial potential readout, lung cancer cells – cell-based, A549, JC-1 fluorescence, basal, 24 h, 100 nL, profiling panel (AID 1138); conditions: higher = more signal;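 further: A549 lung adenocarcinoma cells under basal conditions with no added stimulus; test concentration not given here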
Lefty1 = Lefty1 protein binding to printed compounds – biochemical, small-molecule microarray, 635/667 nm fluorescence, primary screen (AID 1139); conditions: fluorescence 635/667, higher = more signal
[16] = test system: wheat germ agglutinin (Triticum aestivum), Alexa647-labelled; experiment: Alexa647-WGA lectin binding to printed small molecules – biochemical, small-molecule microarray, 635/667 nm fluorescence, artefact control for SMM control-protein annotation, profiling panel (AID 1140); conditions: WGA-A647 binding, 635 nm fluorescence, higher = more signal;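 further: score merges 667 nm feature emission with signal to noise over triplicate slides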
[17] = biological target: Luciferin 4-monooxygenase (Photinus pyralis) (UniProt P08659); experiment: inhibition of purified Photinus pyralis luciferase – biochemical, luminescence, purified enzyme, 2006 set, primary screen (AID 1141); conditions: purified firefly luciferase, SteadyGlo luminescence, 30 min; higher = more signal, called active from +8 up or from −8 down;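 further: cell-free assay with purified firefly luciferase at 100 ng per well in PBS; test concentration not given here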
Chain of Luciferin 4-monooxygenase (Photinus pyralis) (P08659 whole entry, looked up): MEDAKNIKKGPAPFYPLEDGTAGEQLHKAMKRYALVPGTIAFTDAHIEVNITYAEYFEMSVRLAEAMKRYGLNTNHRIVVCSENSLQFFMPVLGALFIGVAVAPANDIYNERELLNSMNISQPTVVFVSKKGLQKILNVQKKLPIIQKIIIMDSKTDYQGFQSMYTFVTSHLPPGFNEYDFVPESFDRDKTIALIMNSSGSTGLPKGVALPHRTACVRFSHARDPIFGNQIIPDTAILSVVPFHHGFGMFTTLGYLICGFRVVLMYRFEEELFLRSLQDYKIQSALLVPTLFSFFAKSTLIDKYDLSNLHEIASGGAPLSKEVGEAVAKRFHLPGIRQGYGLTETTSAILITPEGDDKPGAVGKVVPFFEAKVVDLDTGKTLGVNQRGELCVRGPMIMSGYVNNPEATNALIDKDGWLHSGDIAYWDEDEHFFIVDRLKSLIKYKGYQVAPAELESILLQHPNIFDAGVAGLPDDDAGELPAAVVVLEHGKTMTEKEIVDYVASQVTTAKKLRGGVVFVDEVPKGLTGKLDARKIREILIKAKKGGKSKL

Chain of Concanavalin-A (Canavalia ensiformis) (P02866 whole entry, looked up): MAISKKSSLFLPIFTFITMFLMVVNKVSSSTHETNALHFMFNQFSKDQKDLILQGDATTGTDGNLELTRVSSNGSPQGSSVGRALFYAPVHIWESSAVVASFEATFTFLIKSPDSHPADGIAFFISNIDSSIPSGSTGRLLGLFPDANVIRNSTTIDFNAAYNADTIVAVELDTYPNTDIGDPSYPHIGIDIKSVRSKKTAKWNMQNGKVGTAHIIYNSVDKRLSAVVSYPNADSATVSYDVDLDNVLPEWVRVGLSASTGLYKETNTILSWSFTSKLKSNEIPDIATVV
Chain of Fibroblast growth factor 2 (Homo sapiens) (P09038 whole entry, looked up): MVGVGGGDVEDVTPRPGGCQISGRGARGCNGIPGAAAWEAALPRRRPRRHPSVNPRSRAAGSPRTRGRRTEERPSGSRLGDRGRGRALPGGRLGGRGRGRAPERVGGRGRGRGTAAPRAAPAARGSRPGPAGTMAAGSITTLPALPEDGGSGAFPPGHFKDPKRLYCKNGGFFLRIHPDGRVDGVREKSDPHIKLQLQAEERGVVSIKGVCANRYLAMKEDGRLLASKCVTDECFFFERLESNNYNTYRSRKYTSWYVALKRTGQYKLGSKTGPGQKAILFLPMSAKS
Chain of Focal adhesion kinase 1 (Homo sapiens) (Q05397 whole entry, looked up): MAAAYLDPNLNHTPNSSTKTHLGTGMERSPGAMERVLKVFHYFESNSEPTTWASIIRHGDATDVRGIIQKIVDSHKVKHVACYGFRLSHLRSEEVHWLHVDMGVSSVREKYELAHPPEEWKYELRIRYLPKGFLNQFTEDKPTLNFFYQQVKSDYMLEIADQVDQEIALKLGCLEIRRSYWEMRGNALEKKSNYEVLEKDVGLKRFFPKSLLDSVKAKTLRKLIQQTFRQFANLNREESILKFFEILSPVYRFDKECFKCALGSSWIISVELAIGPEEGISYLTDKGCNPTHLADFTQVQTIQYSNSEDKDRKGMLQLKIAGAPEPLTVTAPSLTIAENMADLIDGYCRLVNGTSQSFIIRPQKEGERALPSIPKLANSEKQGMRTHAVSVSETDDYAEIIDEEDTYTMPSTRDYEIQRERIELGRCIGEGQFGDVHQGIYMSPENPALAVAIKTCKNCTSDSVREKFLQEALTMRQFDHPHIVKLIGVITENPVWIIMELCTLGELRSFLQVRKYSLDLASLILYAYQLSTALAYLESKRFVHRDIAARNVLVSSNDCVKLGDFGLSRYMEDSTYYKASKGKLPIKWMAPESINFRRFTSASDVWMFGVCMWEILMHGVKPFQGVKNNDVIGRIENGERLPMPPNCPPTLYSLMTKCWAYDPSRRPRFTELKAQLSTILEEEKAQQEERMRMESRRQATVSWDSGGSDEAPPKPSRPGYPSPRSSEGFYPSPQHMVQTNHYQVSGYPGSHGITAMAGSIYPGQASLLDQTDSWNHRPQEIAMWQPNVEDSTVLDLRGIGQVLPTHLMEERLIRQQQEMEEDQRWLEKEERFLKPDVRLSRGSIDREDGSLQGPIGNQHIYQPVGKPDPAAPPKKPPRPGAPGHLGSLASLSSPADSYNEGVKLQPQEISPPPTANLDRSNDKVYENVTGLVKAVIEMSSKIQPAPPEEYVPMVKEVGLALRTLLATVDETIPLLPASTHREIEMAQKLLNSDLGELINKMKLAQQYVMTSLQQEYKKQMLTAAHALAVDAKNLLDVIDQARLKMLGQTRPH
Chain of Albumin (Bos taurus) (P02769 whole entry, looked up): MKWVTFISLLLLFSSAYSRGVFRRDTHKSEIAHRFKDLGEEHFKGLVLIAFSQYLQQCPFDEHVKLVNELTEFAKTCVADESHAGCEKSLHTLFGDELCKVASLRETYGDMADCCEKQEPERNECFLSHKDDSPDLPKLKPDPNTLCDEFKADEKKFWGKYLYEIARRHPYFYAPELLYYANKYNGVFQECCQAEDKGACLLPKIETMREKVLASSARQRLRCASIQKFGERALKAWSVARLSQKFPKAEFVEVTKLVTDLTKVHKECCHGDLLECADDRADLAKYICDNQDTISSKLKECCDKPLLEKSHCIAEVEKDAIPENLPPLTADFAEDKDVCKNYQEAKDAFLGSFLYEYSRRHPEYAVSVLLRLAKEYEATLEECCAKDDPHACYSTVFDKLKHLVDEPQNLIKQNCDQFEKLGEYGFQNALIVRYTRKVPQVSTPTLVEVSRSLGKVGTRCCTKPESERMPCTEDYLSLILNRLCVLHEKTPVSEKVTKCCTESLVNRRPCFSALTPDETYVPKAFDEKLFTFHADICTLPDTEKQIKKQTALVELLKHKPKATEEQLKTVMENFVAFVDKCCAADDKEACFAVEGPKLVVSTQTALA
Chain of Follistatin (Homo sapiens) (P19883 whole entry, looked up): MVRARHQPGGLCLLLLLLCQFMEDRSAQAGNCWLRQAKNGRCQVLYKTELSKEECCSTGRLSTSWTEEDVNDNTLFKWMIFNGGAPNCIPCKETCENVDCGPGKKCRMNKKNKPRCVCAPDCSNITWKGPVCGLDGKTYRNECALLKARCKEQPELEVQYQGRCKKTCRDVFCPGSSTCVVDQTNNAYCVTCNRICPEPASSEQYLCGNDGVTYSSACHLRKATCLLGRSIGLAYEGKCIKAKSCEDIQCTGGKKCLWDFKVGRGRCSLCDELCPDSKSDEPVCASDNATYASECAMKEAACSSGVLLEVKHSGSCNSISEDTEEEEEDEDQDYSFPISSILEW

SMILES | composite z-score (Albumin (Bos taurus)) | composite Z-score [1] | composite z-score [2] | composite z-score [3] | composite z-score [4] | composite z-score [5] | composite z-score [6] | composite z-score (Sam68 (KHDRBS1)) | composite z-score [7] | composite z-score [8] | composite z-score [9] | composite z-score [10] | composite z-score [11] | composite z-score [12] | composite z-score [13] | composite z-score [14] | z-score [15] | composite z-score (Lefty1) | composite z-score [16] | z-score [17]
CCCNC(=O)[C@@]1(Sc2ccc(C)cc2)CC(=O)N(Cc2ccccc2Cl)[C@@H]1c1ccc(CO)cc1I | -0.266 | -0.588 (inactive) | 0.965 | -0.0836 | 0.529 | 0.649 | -0.0685 | -0.169 | -1.56 | 0.0737 | 0.977 | -0.157 | 0.313 | 0.22 | -0.328 | -1.08 | 0.685 | -0.896 | 0.202 | 0.718 (inactive)
COc1ccc(NN2C(C(O)c3ccc(I)cc3)C=CC3C(=O)N(C4CCCCC4)C(=O)C32)cc1 (stereo not given) | 0.843 | 0.84 (inactive) | 0.394 | -0.075 | 0.444 | 1.53 | 0.444 | 1.32 | -0.195 | 1.1 | 0.698 | 1.23 | -0.0558 | 0.951 | 1.3 | 0.366 | 0.119 | 0.946 | 1.22 | 1.29 (inactive)
COCCOC(=O)N1C(=O)[C@@]2(c3cc(C#CCCO)ccc31)[C@H](c1ccccc1OCCO)N1[C@H](c3ccccc3)[C@H](c3ccccc3)OC(=O)[C@H]1[C@@H]2C(N)=O | -0.0956 | -0.0135 (inactive) | -0.0054 | -0.118 | 0.578 | 1.89 | 0.128 | 1.3 | 0.0193 | 1.05 | 1.75 | 1.24 | 0.621 | 0.996 | 1.02 | 0.963 | -0.0726 | 0.78 | 0.246 | 0.85 (inactive)
CCCCCCc1nc(Cc2cc(OC)c(OC)c(OC)c2)cc2c1[Si](C(C)C)(C(C)C)O[C@H]2c1ccccc1 | -0.261 | 0.688 (inactive) | -0.0647 | -0.166 | -0.117 | -0.327 | -0.589 | 0.523 | 0.52 | 0.118 | 0.0156 | 0.0994 | -0.148 | 0.146 | 0.571 | 0.675 | 0.216 | 0.845 | -0.17 | 0.555 (inactive)
O=C1C[C@@](C(=O)NC2CC2)(c2ccc([N+](=O)[O-])cc2)[C@@H](c2ccc(CO)cc2)N1C1CCCCC1 | 0.535 | 0.002 (inactive) | 0.11 | -0.0995 | 0.512 | 2.7 | 0.0901 | 1.28 | 0.43 | 0.704 | 2.79 | 1.23 | 0.333 | 0.122 | 1.3 | 1.64 | -0.282 | 0.894 | 0.407 | 0.997 (inactive)
COC(=O)[C@@]1(Cc2ccc(F)cc2)[C@H]2c3cc(C(=O)N4CCCC4)n(CCc4ccccn4)c3C[C@H]2CN1C(=O)c1ccccc1 | 0.634 | 0.191 (inactive) | 0.0488 | 0.186 | 0.852 | 2.13 | 0.233 | 0.0315 | -0.163 | 0.222 | 0.272 | 0.786 | 0.754 | 0.97 | -0.227 | -0.418 | 0.622 | -1.03 | 1.01 | 0.458 (inactive)
CC(C)NC(=O)[C@@]1(C)c2ccccc2C(=O)N(Cc2ccccc2)[C@H]1c1ccc(CO)cc1 | 0.489 | -0.621 (inactive) | -0.432 | -0.153 | 0.692 | 1.86 | 0.329 | 0.696 | -1.6 | 0.537 | 2.31 | 0.244 | -0.226 | -0.722 | -0.4 | -0.719 | 0.648 | -0.189 | 0.948 | -1.09 (inactive)
O=C1O[C@H](c2ccccc2)[C@H](c2ccccc2)N2[C@H]1[C@@H](C(=O)O)[C@]1(C(=O)Nc3ccc(C#CCCO)cc31)[C@H]2c1ccc(OCCO)cc1 | 0.316 | 0.0388 (inactive) | 0.0026 | 0.015 | 0.596 | 2.2 | 1.38 | 1.08 | 1.11 | 0.891 | 2.27 | 1.22 | 0.146 | 0.974 | 1.22 | 1.16 | 0.747 | 0.0897 | 1.17 | -3.11 (inactive)
O=C1C2C=CC(C(O)c3ccc([N+](=O)[O-])cc3)N(Nc3ccccc3F)C2C(=O)N1c1ccccc1 (stereo not given) | 1.04 | 0.0431 (inactive) | -0.124 | 0.0323 | 0.703 | -0.309 | 1.06 | 0.808 | -0.445 | 0.886 | 1.68 | 1.19 | -0.119 | 0.717 | 0.232 | -0.218 | -0.675 | -0.46 | 1.36 | 0.739 (inactive)
CN1C(=O)[C@@H]2[C@@H](CC(COc3ccccc3)=C3[C@@H](CCc4ccccc4)OB(O)C[C@@H]32)C1=O | -0.062 | 0.581 (inactive) | 0.135 | -0.0073 | 0.229 | 0.71 | 0.809 | 0.31 | -0.102 | -0.0514 | -0.526 | -0.211 | -0.175 | 0.48 | 0.127 | -0.0572 | 0.208 | -0.0163 | 0.469 | -0.326 (inactive)
